In PubChem BioAssay AID2289 (National Center for Advancing Translational Sciences (NCATS), 2010):
Screen size: about 340,000 compounds; about 3,300 (0.97%) were called active. Roughly 9% stayed inconclusive and do not appear here. Calls follow the shape of the dose curve; as a rule, active = well fitted inhibition curve with a large enough effect; inconclusive = small, poorly fitted or top-dose-only effect, or effect the other way; inactive = flat fitted curve, though single readings scatter. Some of the results follow.

Test: qHTS Assay for Modulators of miRNAs and/or Inhibitors of miR-21; also: nearly all actives have a fitted effect of over 55% in size
Settings: HeLa miR-21-FLuc reporter, luciferase luminescence, 48 h; actives lower the signal
Method in brief: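 Compounds were titrated across several concentrations (up to approximately 40 uM) and incubated 48 hours with HeLa miR-21-FLuc reporter cells (miR-21 target sequence downstream of FLuc, endogenous miR-21). Readout was firefly luciferase luminescence after lytic detection reagent.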
Potency is read from the fitted curve at half-maximal effect.

Potency, active:
COc1ccc(C(=O)NC2=Nc3ccccc3N=C(C)C2c2ccccc2)cc1 (stereo not drawn) 13.1 µM, COC(=O)c1c(-c2cccs2)csc1NC(=O)c1cccc(Cl)c1 0.656 µM, CCN(CC)CCCNc1ncnc2c1cnn2-c1ccc(C)c(C)c1 6.56 µM, Cc1ccc2cc(NC(=O)c3cccc(F)c3)ccc2n1 0.464 µM, COc1cnn(-c2ccc(Br)cc2)c(=O)c1SCc1ccccc1 13.1 µM, COc1ccc(NC(=O)c2ccc(C)cc2)c(OC)c1 5.85 µM, COc1ccc2c(c1)CC/C(=C/c1ccco1)C2=O 1.85 µM, CCCc1ccc2oc(C(=O)N(C)Cc3ccn[nH]3)c(C)c2c1 10.4 µM, O=C1NC(c2ccc(Br)cc2)=N/C1=C/c1ccco1 0.927 µM, O=C(Cn1cnc2ccccc2c1=O)c1ccc(Br)cc1 5.21 µM, Cc1ccsc1C(=O)NNC(=O)C1CC=CCC1C(=O)O (stereo not drawn) 4.65 µM, O=C(Nc1ccc(F)cc1)c1c(Cl)nc2ccccn12 16.5 µM, Nc1nc(CSC(=S)N2CCOCC2)nc(Nc2ccccc2)n1 3.69 µM, COc1ccc2cnn(-c3ccc(C)cc3)c(=O)c2c1OC 6.56 µM, CC(C)c1ccc(N(C(=O)c2ccco2)C(C(=O)NC2CCCC2)c2ccncc2)cc1 (stereo not drawn) 6.56 µM, NC(=O)c1ccccc1OCc1nc2ccccc2s1 1.47 µM, O=C(O)c1ccccc1OCc1nc2ccccc2s1 3.29 µM, Cc1cc(OCc2nc3ccccc3s2)ccc1N 1.17 µM, OCc1cc(Br)ccc1OCc1nc2ccccc2s1 1.65 µM, CC(C)[C@@H](CO)NC(=O)c1ccc2c3n(nc2c1)-c1ccc(Cl)cc1CO3 1.85 µM, O=C(NCCO)c1ccc2c3n(nc2c1)-c1ccc(Cl)cc1CO3 9.27 µM, Cc1ccc2c(c1)COc1c3ccc(C(=O)NCCO)cc3nn1-2 5.21 µM, O=C(Nc1sc2c(c1C(=O)NCc1ccco1)CCCC2)c1cc(=O)c2ccccc2o1 5.85 µM, Cc1cc(CN(C)C(=O)c2cc(COc3ccc(F)cc3Cl)on2)n[nH]1 10.4 µM, Cc1nnc(CN(C)C(=O)c2cc(COc3ccc(F)cc3Cl)on2)o1 13.1 µM, COc1ccc(OCc2cc(C(=O)N(C)Cc3nnc(C)o3)no2)c(Cl)c1 14.7 µM, S=C(c1ccc(-c2ccc(Cl)c(Cl)c2)o1)N1CCOCC1 1.47 µM, N#CCCN1CCN(C(=S)c2ccc(-c3cccc(Cl)c3)o2)CC1 13.1 µM, O=[N+]([O-])c1cccc(-c2ccc(C(=S)N3CCOCC3)o2)c1 1.04 µM, S=C(c1ccc(-c2cccc(Cl)c2)o1)N1CCCCC1 1.31 µM, S=C(c1ccc(-c2cccc(Cl)c2)o1)N1CCOCC1 3.69 µM, COCCN=C1NN=C(c2ccc(C)c([N+](=O)[O-])c2)CS1 4.14 µM, C=CCSc1nncn1/N=C/c1ccc(OC)cc1 2.61 µM, C=C(C)CSc1nncn1/N=C/c1ccc(OC)cc1 11.7 µM, O=[N+]([O-])c1ccc2nc(-c3ccncc3)[nH]c2c1 18.5 µM, Fc1cc2nc(-c3ccncc3)[nH]c2cc1F 16.5 µM, Cn1cccc1-c1nc2ccc([N+](=O)[O-])cc2[nH]1 2.07 µM, COc1cc(OC)cc(C(=O)Nc2ccc3nc4n(c(=O)c3c2)CCCCC4)c1 2.33 µM, CC1CCn2c(nc3cc(C(=O)NCc4ccccc4)ccc32)C1 (stereo not drawn) 7.36 µM, Cc1ccc(CNC(=O)c2ccc3c(c2)nc2n3CCCC2)cc1 18.5 µM, COc1ccc(-c2cc3nc4n(c(=O)c3s2)CCCCC4)cc1 0.369 µM, CCOc1ccc(CNC(=O)c2ccc3c(c2)nc2n3CCCCC2)cc1 2.07 µM, COc1ccc(CNC(=O)c2ccc3c(c2)nc2n3CCCCC2)cc1 4.65 µM, COc1ccc(N=C2C(=Nc3ccc(OC)cc3)N(c3ccccc3)C(=S)N2C(=O)c2ccc(Cl)cc2)cc1 5.21 µM, CCc1ccc(-c2csc(NC(=O)Oc3ccccc3)n2)cc1 3.69 µM, COc1ccc(-c2csc(NC(=O)COC(=O)c3ccco3)n2)cc1 3.69 µM, CCc1ccc(-c2csc(NC(=O)COC(=O)CCc3nc4ccccc4s3)n2)cc1 2.07 µM, Cc1nc(N)sc1N=Nc1ccc(F)cc1 4.65 µM, Cc1nc(N)sc1N=Nc1ccccc1C(F)(F)F 5.21 µM, Cc1nc(N)sc1N=Nc1ccc(Br)cc1 0.736 µM, CCCCN(c1ccccc1)c1ncnc2c1cnn2-c1ccc(Cl)cc1 5.85 µM, CCN(c1ccccc1)c1ncnc2c1cnn2-c1ccccc1 7.36 µM, COCCN(CCOC)c1ncnc2c1cnn2-c1ccc(Cl)cc1 7.36 µM, Cc1cccc(-n2ncc3c(N(CCO)CCO)ncnc32)c1 5.21 µM, CC(=O)N1CCn2c3ccc(C)cc3c3cccc1c32 14.7 µM, Cc1ccc2c(c1)c1cccc3c1n2CCN3CCC(N)=O 6.56 µM, CC(C)(C)c1ccc(OCc2nc(-c3ccccn3)no2)c(Br)c1 1.65 µM, Clc1cc(Cl)c(OCc2nc(-c3ccccn3)no2)cc1Cl 0.736 µM, CC(Oc1ccc(Cl)cc1Cl)c1nc(-c2ccccn2)no1 (stereo not drawn) 6.56 µM, Clc1ccc(OCc2nc(-c3ccncc3)no2)c(Br)c1 1.65 µM, Nc1cnc(Nc2ccc(Br)cc2)nc1N 11.7 µM, Cc1ccc2c(c1)-c1nc3ccccc3cc1C2=NC1CCCCC1 0.656 µM, CC(C)CCn1cnc2c(sc3nc4c(cc32)CSC(C)(C)C4)c1=O 0.293 µM, CCCCn1cnc2c(sc3nc4c(cc32)CSC(C)(C)C4)c1=O 0.585 µM, COc1ccc(C(=O)COc2ccccc2C#N)cc1 4.65 µM, O=C(COc1ccccc1)Nc1ccc(Cl)cc1Cl 5.85 µM, COc1cccc(NC(=O)COc2ccc(C)cc2)c1 7.36 µM, NC(=O)c1ccccc1NC(=O)COc1ccc(Cl)cc1 4.65 µM, Cc1ccc(OCC(=O)Nc2ccccc2C(N)=O)cc1 1.17 µM, COC(=O)c1ccc(OCC(=O)c2cccc(OC)c2)cc1 10.4 µM, Cc1sc2c(c1C)C(=O)NC(c1ccccc1F)N2 (stereo not drawn) 7.36 µM, Cc1ccc(OCCOc2cccc(Br)c2)c([N+](=O)[O-])n1 6.56 µM, COc1ccc(OCCOc2ccc(C)nc2[N+](=O)[O-])cc1 13.1 µM, Cc1ccc(OCCOc2ccc(Br)cc2)c([N+](=O)[O-])n1 5.85 µM, COc1ccc(OCCOc2ccccc2[N+](=O)[O-])cc1 6.56 µM, O=C(O)c1cccc(-c2nnn(Cc3ccccc3Cl)n2)c1 0.414 µM, O=C(O)c1cccc(-c2nnn(Cc3ccccc3)n2)c1 2.33 µM, COc1ccc(CNC(=O)c2ccc(C(C)(C)C)cc2)cc1 5.85 µM, CC(C)(C)c1ccc(C(=O)NCCC(=O)N2CCCC2)cc1 2.33 µM, CC(C)(C)c1ccc(C(=O)NCc2ccccc2)cc1 14.7 µM, CCCc1nn(C)c(C(=O)Nc2ccc3ccccc3c2)c1Cl 7.36 µM, CCCc1nn(C)c(C(=O)Nc2cccc(Cl)c2)c1Cl 7.36 µM, CCCc1nn(C)c(C(=O)Nc2cccc(C)c2)c1Cl 5.21 µM, CCCc1nn(C)c(C(=O)Nc2ccccc2)c1Cl 1.85 µM, CCC1CN(C(=O)Nc2cccc3c2CCCC3)c2cc(C)ccc2O1 (stereo not drawn) 7.36 µM, COc1ccc(/C=C/c2nc3ccccc3n2Cc2ccc(OC)c(OC)c2)cc1 1.47 µM, C/C(=N\NC(=O)OC(C)(C)C)c1ccccc1Br 14.7 µM, CCOC(=O)c1cnn2c(C)cc(-c3ccc(F)cc3)nc12 4.14 µM, O=C(O)c1ccc(S(=O)(=O)c2ccc3c(c2)C(=O)N(NC(=O)c2ccccc2)C3=O)cc1 4.14 µM, COc1ccc(-c2cc(C(=O)N3CCCC3)no2)cc1OC 5.85 µM, COc1ccc(-c2cc(C(=O)N3CCCCC3)no2)cc1OC 7.36 µM, COc1ccc(-c2cc(C(=O)N3CCCCCC3)no2)cc1OC 16.5 µM, Cc1csc(NC(=O)/C=C/c2ccc(C)o2)n1 5.21 µM, Cc1ccc(/C=C/C(=O)Nc2ncc(C)s2)o1 1.04 µM, CCOC(=O)C(C)On1c(-c2ccc(Cl)cc2)nc2ccc([N+](=O)[O-])cc21 (stereo not drawn) 3.69 µM, O=C(Nc1ccccc1-c1ccccc1)c1cnccn1 13.1 µM, Cn1ccc(C(=O)Nc2ccc(Br)cc2Br)n1 0.521 µM, O=C(Nc1ccccc1-c1ccccc1)c1ccc(=O)[nH]n1 14.7 µM, Cc1ccc(NC(=O)c2cnccn2)c(Br)c1 5.85 µM, CN(C)CCCN(C(=O)c1ccc2c(c1)OCCO2)c1nc2ccccc2s1 18.5 µM, CN(C)CCCN(C(=O)c1sc2ccccc2c1Cl)c1nc2ccc(F)cc2s1 9.27 µM, CCc1ccc2nc(N(Cc3cccnc3)C(C)=O)sc2c1 16.5 µM, O=C(c1ccc2c(c1)OCCO2)N(Cc1cccnc1)c1nc2ccc(F)cc2s1 4.14 µM
